Screen size: about 4,400 compounds; about 390 (8.9%) showed an effect of 50% or more. Many of the other results were omitted from the sample, so strong results are more common in it than they were.

In the assay the test system is Trypanosoma brucei. Briefly: DNDI: Inhibition of Human African Trypanosomiasis, SBRI 427, in vitro at 2 ug.mL-1. Type of assay: functional.
Regarding `Cc1cc(C)cc(Oc2ccc(/C(N)=N/O)cn2)c1`, the “% inhibition” value is given as 11%.
The figure for `Cc1ccc(N(C)Cc2coc(-c3cccc4ccccc34)n2)cc1` is 6%.
The result for `Cc1ccc(/C(=N/O)NCc2cc(F)ccc2F)c(Oc2cc(Cl)ccc2Cl)n1` reads -39%.
The figure for `C=CCN1CCN(/C(=N\O)c2cccnc2Oc2ccc(Cl)cc2)CC1` is 7%; for `COc1ccccc1CCNCc1coc(-c2ccccc2Br)n1` it is 6%; for `CC1CCC(C)N1/C(=N\O)c1ccc(Oc2ccc3ccccc3c2)nc1` (configuration not stated) it is 99%.
As for `CCOc1ccccc1-c1nc(CNC2CCN(Cc3ccccc3)C2)co1` (configuration not stated), the “% inhibition” value turned out to be 6%.
The figure for `CC1CCC(N/C(=N\O)c2cccnc2OCC(C)(C)C)CC1` (configuration not stated) is 5%; for `COc1ccc(-c2nc(Cn3nc(N)cc3C)co2)cc1` it is 25%; for `CCOc1cccc(-c2nc(CN(C)C3CCN(Cc4ccccc4)C3)co2)c1` (configuration not stated) it is -2%.
Take `CN(Cc1ccco1)/C(=N\O)c1cccnc1Oc1ccc(Cl)cc1`: the “% inhibition” value is on record as 4%.
The figure for `COc1cccc(CN/C(=N\O)c2cccnc2OCC2CCCCC2)c1` is 71%; for `C[C@@H]1C(NCc2coc(-c3cccc4ccccc34)n2)C[C@H]2C[C@@H]1C2(C)C` (some centres not stated) it is 95%; for `O/N=C(\NCc1ccccc1)c1cccnc1Oc1ccc2c(c1)CCCC2` it is -4%.
The result for `CCOc1ccc(-c2nc(CNc3ccc(OC)cc3)co2)cc1` reads -21%; that for `CSc1ccc(Oc2nc(C)ccc2/C(=N/O)N2c3ccccc3CCC2C)cc1C` (configuration not stated), 0%; that for `CC(C)c1ccc(N/C(=N\O)c2ccnc(Oc3ccc(F)c(F)c3)c2)cc1`, 22%.
The result for `Cc1ccc(Oc2nc(C)ccc2/C(=N/O)NCCN2CCCCC2)c(C)c1` reads 0%.
As for `CN1CCCC1CCN/C(=N\O)c1cccnc1Oc1cccc(C(F)(F)F)c1` (configuration not stated), the “% inhibition” value was 3%.
As for `COc1cc(C)ccc1Oc1nc(C)ccc1/C(=N/O)NCC1CC1`, the “% inhibition” value was determined as 100%.
With `O/N=C(\NCc1cccs1)c1cccnc1Oc1ccc2oc3ccccc3c2c1`, the “% inhibition” value worked out at 75%.
The result for `COc1ccccc1CN/C(=N\O)c1ccc(C)nc1Oc1ccc(C)cc1C` reads 40%; that for `C=CCc1ccc(Oc2ccc(/C(=N/O)NCc3ccc(OC)cc3)cn2)c(OC)c1`, 10%; that for `CC(C)Oc1ccccc1Oc1ncccc1/C(=N/O)NC1CCCCC1`, 99%.
The figure for `Cc1ccc(Oc2ccc(/C(=N/O)NC3CCCC3)cn2)c(C)c1` is 91%; for `Nc1cc(-c2ccccc2)n(Cc2coc(-c3ccc(OC(F)(F)F)cc3)n2)n1` it is -3%; for `COc1cc(C)ccc1Oc1nc(C)ccc1/C(=N/O)N1CCCC1` it is 13%.
The result for `Cc1ccc(/C(=N/O)NCc2ccccn2)c(Oc2cc(Cl)ccc2Cl)n1` reads 30%; that for `O/N=C(/c1ccnc(Oc2cccc(F)c2)c1)N1CCCCCC1`, 3%; that for `CCCC(C)NCc1coc(-c2ccccc2Br)n1` (configuration not stated), -7%.
With `CC(C)(C)c1ccc(-c2nc(CNCC3CC3)co2)cc1`, the “% inhibition” value came out at 99%.
As to `CCOc1ccccc1CN/C(=N\O)c1ccc(C)nc1Oc1cc(Cl)ccc1Cl`, the “% inhibition” value was 26%.
`CCOc1cccc(-c2nc(CN3CCCN(C)CC3)co2)c1`: the “% inhibition” value is reported as 2%.
The result for `Cc1ccccc1-c1nc(CN2CCN(c3cccc(C(F)(F)F)c3)CC2)co1` reads 14%; that for `COCCN(Cc1coc(-c2ccccc2C)n1)C(C)(C)C`, 2%; that for `CCOc1ccccc1-c1nc(CNCc2ccc(C(C)(C)C)cc2)co1`, 6%.
For the molecule `CCC(CC)N/C(=N\O)c1ccc(Oc2c(F)c(F)cc(F)c2F)nc1`, the “% inhibition” value is on record as 19%.
`CSc1ccccc1Oc1ncccc1/C(=N/O)N1CCN(c2ccc(F)cc2)CC1`: the “% inhibition” value worked out at 19%.
Take `COc1ccc(N(C)Cc2coc(-c3ccc(F)cc3)n2)cc1`: the “% inhibition” value is given as -2%.
The figure for `CCc1ccc(Oc2ccc(/C(=N/O)N3CCCCC3)cn2)cc1` is 68%; for `O/N=C(\NCc1cc(F)ccc1F)c1ccc(Oc2cccc3cccnc23)nc1` it is 4%.
The figure for `CC(NCc1coc(-c2cccc3ccccc23)n1)c1ccccc1` (configuration not stated) is 26%; for `Cc1ccccc1-c1nc(CN(CCN(C)C)Cc2ccccc2)co1` it is 54%.
The figure for `Cc1cc(C)n(/C(=N\O)c2ccc(Oc3ccc4ccccc4c3)nc2)n1` is 12%; for `COc1ccc(Oc2ncccc2/C(=N/O)NCc2cccc(OC)c2)cc1` it is -6%.
Consider `CC(C)c1ccc(Oc2ncccc2/C(=N/O)NCc2ccncc2)cc1`, for which the “% inhibition” value came out at 1%.
The figure for `O/N=C(\NCc1c(F)cccc1F)c1ccc(Oc2ccc(Cl)cc2)nc1` is 6%; for `CC1CCC(N/C(=N\O)c2ccnc(Oc3ccc(F)c(Cl)c3)c2)CC1` (configuration not stated) it is 42%.
Regarding `CC(C)c1ccc(Oc2ncccc2/C(=N/O)NCc2cccs2)cc1`, the “% inhibition” value is 100%.
Consider `COc1ccc(Oc2ncccc2/C(=N/O)NC(C)C)cc1`, for which the “% inhibition” value turned out to be 4%.
Consider `O=Cc1nccn1Cc1coc(-c2ccc(F)cc2)n1`, for which the “% inhibition” value is given as -8%.
The result for `CC1CC(N/C(=N\O)c2cccnc2Oc2ccccc2OC(C)C)CC(C)(C)C1` (configuration not stated) reads 99%.
The figure for `CCOc1ccccc1-c1nc(CNC(C)c2ccc(C)cc2)co1` (configuration not stated) is 15%.
The result for `Cc1cc(Oc2ccc(/C(=N/O)N(C)Cc3cccnc3)cn2)cc(C(C)C)c1` reads 12%; that for `COc1ccc(N(C)Cc2coc(-c3ccc(C(F)(F)F)cc3)n2)cc1`, 2%; that for `Cc1ccc(-c2nc(CNc3cc(C)nn3-c3ccccc3)co2)cc1`, 10%.
Take `C[C@@H]1C(NCc2coc(-c3ccc(O)cc3)n2)C[C@H]2C[C@@H]1C2(C)C` (some centres not stated): the “% inhibition” value is given as 26%.
The result for `CCOc1cccc(-c2nc(CNCCc3cccc(OC)c3)co2)c1` reads 8%; that for `CCCCCCC(C)NCc1coc(-c2ccc(O)cc2)n1` (configuration not stated), 52%.
The figure for `CCN(CC)c1cccc(Oc2ncccc2/C(=N/O)NC2CC(C)CC(C)(C)C2)c1` (configuration not stated) is -6%; for `O/N=C(/c1ccc(Oc2ccc3ccccc3c2)nc1)N1CCCCC1` it is 12%; for `CCN(CC)CCCNCc1coc(-c2cccc(C)c2)n1` it is 95%.
The figure for `CSc1ccc(Oc2nc(C)ccc2/C(=N/O)n2ccnc2)cc1` is -8%; for `Fc1ccc(N2CCN(Cc3coc(-c4ccco4)n3)CC2)cc1` it is 13%; for `CC(C)N/C(=N\O)c1cccnc1Oc1ccc2ccccc2c1` it is 21%.
Turning to `COc1ccc(Oc2cc(/C(=N/O)N3C(C)CCCC3C)ccn2)cc1` (configuration not stated), the “% inhibition” value came to 10%.
For the molecule `Cc1ccc(Oc2ncccc2/C(=N/O)NCc2cc(F)ccc2F)c2c1CCC2`, the “% inhibition” value worked out at 28%.
As for `COCC(C)N/C(=N\O)c1ccc(Oc2cc(C)cc(C)c2)nc1` (configuration not stated), the “% inhibition” value came to 1%.
The result for `O/N=C(\NC1CCc2ccccc21)c1ccc(Oc2c(F)c(F)cc(F)c2F)nc1` (configuration not stated) reads 19%.
Take `NCCc1cn(Cc2coc(-c3ccccc3F)n2)cn1`: the “% inhibition” value is listed as 40%.
Turning to `O/N=C(\NCC1CCCCC1)c1ccc(Oc2ccc(Cl)cc2)nc1`, the “% inhibition” value stood at 93%.
In the case of `Cc1ccc(/C(=N/O)N2CCCCC2)c(Oc2ccc(F)cc2)n1`, the “% inhibition” value is reported as 24%.
`Cc1ccc(/C(=N/O)NCC2CC2)c(Oc2ccc(F)cc2)n1`: the “% inhibition” value was 33%.
The result for `C#CCNCc1coc(-c2ccc(Cl)cc2Cl)n1` reads 3%.
Take `COc1ccc(CN/C(=N\O)c2ccc(Oc3cccc(OC)c3)nc2)cc1`: the “% inhibition” value amounted to 10%.
In the case of `Cc1ccc(/C(=N/O)N2CCC(N(C)C)C2)c(Oc2cccc(F)c2)n1` (configuration not stated), the “% inhibition” value is 6%.
The figure for `Cc1cc(Oc2ccc(/C(=N/O)NC3CCC(C)CC3)cn2)cc(C(C)C)c1` (configuration not stated) is 19%.
Consider `O/N=C(\NCc1ccccn1)c1cccnc1Oc1ccc(Cl)cc1`, for which the “% inhibition” value was 10%.
The figure for `CCOc1ccccc1-c1nc(CNCc2ccc(C(F)(F)F)cc2)co1` is 6%; for `COC(=O)C1CCN(Cc2coc(-c3ccc(O)cc3)n2)CC1` it is -3%.
In the case of `Cc1cc(C)cc(Oc2ccc(/C(=N/O)N3CCN(c4ccccc4)CC3)cn2)c1`, the “% inhibition” value is listed as 9%.
With `CCOc1ccccc1-c1nc(CN2CCN(c3cccc(OC)c3)CC2)co1`, the “% inhibition” value is reported as -3%.
Consider `O/N=C(\NCCN1CCOCC1)c1cccnc1Oc1ccc2ccccc2c1`, for which the “% inhibition” value was -10%.
The result for `CCN(CCC#N)Cc1coc(-c2ccc(C(F)(F)F)cc2)n1` reads -3%; that for `CCOc1ccccc1-c1nc(CNCc2cc(OC)c(OC)c(OC)c2)co1`, 8%.
Consider `Fc1cccc(-c2nc(CNCc3ccc(OC(F)(F)F)cc3)co2)c1`, for which the “% inhibition” value is given as 7%.
`CC1CCCN1/C(=N\O)c1ccc(Oc2ccc3ccccc3c2)nc1` (configuration not stated): the “% inhibition” value is 99%.
`N/C(=N\O)c1ccc(Oc2cccc3c2CCCC3)nc1`: the “% inhibition” value was 19%.
The result for `COc1ccc(CCN(C)Cc2coc(-c3ccc(O)cc3)n2)cc1OC` reads -29%.
As for `COCC(C)N/C(=N\O)c1cccnc1Oc1cccc(C(F)(F)F)c1` (configuration not stated), the “% inhibition” value was found to be 1%.
The result for `CC(C)COc1ncccc1/C(=N/O)NC1CCN(Cc2ccccc2)C1` (configuration not stated) reads -2%; that for `Cc1ccc(Oc2nc(C)ccc2/C(=N/O)NCC2CCCCC2)c(C)c1`, 62%.
As for `CN(Cc1coc(-c2ccco2)n1)C1CCCCC1`, the “% inhibition” value was 11%.
The figure for `CCOc1ccc(Oc2cc(/C(=N/O)NCc3ccccc3OC)ccn2)cc1` is 0%.
The result for `O/N=C(/c1cccnc1Oc1ccc2ccccc2c1)N1CCC2CCCCC2C1` (configuration not stated) reads 100%.
Consider `COCC(C)N/C(=N\O)c1ccc(C)nc1Oc1cccc(F)c1` (configuration not stated), for which the “% inhibition” value is recorded as 20%.
The figure for `COc1ccc(Oc2nc(C)ccc2/C(=N/O)NCc2cc(F)ccc2F)cc1` is 15%; for `COc1ccc(Oc2cc(/C(=N/O)NC3CCCCC3)ccn2)cc1` it is 100%; for `O/N=C(\NC1CCCC1)c1ccnc(Oc2ccc(Cl)cc2)c1` it is 93%.
The result for `COCCN(Cc1coc(-c2cccc3ccccc23)n1)C(C)C` reads 6%; that for `COc1cc(C)ccc1Oc1nc(C)ccc1/C(=N/O)NCc1cc(F)cc(F)c1`, 98%.
The result for `Fc1ccc(-c2nc(CNCc3ccncc3)co2)cc1` reads -3%; that for `COc1cccc(-c2nc(Cn3cnc(-c4ccccc4)c3)co2)c1`, -15%.
In the case of `COC(=O)C1CCN(/C(=N\O)c2cccnc2OCc2ccccc2)CC1`, the “% inhibition” value is recorded as 61%.
The figure for `Cc1cccc(-c2nc(CN3CCN(c4cc(C)nc5ccccc45)CC3)co2)c1` is 27%; for `Cc1ccc(/C(=N/O)N(C)c2ccccc2)c(Oc2ccc(Cl)cc2)n1` it is 22%.
The figure for `COc1ccc(NCc2coc(-c3ccc(OC)cc3)n2)cc1` is 9%.

The record behind these values is ChEMBL document CHEMBL1857833, “Screening and optimization of specific chemical series against human African Trypanosomiasis (HAT)”.
